Experimental data taken from ChEMBL document CHEMBL1961873, “Compounds: GSK PKIS; Assays: Nanosyn kinase panel” (2012).

Experiments:
[1] = biological target: T1, Serine/threonine-protein kinase D2 (Homo sapiens) (UniProt Q9BZL6); conditions: at 1 µM;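 also: mean value of PRKD2 inhibition, from the GSK PKIS screening panel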
T1 sequence (whole entry): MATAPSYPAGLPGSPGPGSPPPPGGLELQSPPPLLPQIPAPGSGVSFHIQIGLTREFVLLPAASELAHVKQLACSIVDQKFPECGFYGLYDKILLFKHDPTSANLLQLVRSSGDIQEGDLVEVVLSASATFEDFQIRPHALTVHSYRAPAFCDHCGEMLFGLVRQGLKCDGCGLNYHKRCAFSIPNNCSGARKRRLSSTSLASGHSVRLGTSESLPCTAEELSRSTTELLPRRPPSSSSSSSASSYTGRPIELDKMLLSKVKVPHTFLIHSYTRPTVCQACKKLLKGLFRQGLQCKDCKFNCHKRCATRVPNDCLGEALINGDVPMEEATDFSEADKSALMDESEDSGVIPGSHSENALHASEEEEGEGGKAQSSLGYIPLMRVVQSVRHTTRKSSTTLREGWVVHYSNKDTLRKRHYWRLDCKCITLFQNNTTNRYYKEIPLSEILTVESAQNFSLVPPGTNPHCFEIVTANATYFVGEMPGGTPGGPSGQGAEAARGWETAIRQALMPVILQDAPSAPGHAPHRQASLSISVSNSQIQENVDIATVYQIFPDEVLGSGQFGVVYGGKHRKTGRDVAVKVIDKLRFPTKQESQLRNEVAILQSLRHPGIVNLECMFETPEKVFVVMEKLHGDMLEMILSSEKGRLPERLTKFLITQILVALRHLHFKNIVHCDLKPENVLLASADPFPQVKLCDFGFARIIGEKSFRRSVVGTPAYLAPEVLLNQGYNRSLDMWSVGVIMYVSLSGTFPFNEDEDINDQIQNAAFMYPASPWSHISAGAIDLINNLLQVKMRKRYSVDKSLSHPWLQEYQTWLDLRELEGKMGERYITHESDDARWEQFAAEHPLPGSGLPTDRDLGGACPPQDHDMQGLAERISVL

[2] = biological target: T2, Serine/threonine-protein kinase D3 (Homo sapiens) (UniProt O94806); conditions: at 0.1 µM
T2 sequence (whole entry): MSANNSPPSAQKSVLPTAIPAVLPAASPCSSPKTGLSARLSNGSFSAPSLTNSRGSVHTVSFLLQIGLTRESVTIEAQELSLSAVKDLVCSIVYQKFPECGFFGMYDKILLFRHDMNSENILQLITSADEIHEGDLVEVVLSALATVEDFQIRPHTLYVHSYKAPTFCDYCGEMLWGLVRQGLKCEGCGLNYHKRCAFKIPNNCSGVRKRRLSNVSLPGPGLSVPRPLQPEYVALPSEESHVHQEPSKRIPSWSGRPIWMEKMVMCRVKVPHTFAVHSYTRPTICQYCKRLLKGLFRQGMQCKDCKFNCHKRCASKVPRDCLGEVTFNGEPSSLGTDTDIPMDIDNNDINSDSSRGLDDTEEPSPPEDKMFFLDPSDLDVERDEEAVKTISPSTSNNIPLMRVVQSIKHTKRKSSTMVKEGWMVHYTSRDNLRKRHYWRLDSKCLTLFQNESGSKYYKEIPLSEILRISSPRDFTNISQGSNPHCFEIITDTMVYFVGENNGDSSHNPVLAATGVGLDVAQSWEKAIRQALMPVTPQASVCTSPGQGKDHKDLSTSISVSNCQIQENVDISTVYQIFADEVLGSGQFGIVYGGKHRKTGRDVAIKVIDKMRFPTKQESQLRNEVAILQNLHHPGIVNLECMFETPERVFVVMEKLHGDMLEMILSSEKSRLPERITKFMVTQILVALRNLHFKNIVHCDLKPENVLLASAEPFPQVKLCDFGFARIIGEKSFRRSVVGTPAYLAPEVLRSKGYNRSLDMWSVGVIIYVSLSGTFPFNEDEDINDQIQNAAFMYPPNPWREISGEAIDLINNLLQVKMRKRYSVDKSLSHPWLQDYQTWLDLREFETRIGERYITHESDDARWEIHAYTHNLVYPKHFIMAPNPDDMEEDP

[3] = biological target: T2, Serine/threonine-protein kinase D3 (Homo sapiens); conditions: at 1 µM
[4] = biological target: T3, cGMP-dependent protein kinase 1 (Homo sapiens) (UniProt Q13976); conditions: at 0.1 µM
T3 sequence (whole entry): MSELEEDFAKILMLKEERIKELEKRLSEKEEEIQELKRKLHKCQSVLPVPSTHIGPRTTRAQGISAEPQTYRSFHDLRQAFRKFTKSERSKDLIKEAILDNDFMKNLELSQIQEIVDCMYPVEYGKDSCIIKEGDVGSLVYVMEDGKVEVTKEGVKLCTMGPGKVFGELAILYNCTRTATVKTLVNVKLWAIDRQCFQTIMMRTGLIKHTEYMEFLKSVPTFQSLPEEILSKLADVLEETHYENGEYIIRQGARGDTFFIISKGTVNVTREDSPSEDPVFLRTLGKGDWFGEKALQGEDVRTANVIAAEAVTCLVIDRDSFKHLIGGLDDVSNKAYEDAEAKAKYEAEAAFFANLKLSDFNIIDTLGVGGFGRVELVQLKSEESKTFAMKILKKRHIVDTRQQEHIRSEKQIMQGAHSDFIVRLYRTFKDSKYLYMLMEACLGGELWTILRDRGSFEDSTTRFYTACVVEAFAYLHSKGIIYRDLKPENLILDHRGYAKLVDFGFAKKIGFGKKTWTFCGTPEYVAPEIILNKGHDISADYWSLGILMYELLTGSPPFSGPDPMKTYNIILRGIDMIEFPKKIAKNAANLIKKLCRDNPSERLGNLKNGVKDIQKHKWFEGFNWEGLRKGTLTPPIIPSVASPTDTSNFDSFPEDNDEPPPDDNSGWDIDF

[5] = biological target: T3, cGMP-dependent protein kinase 1 (Homo sapiens); conditions: at 1 µM
[6] = biological target: T4, cGMP-dependent protein kinase 2 (Homo sapiens) (UniProt Q13237); conditions: at 0.1 µM
T4 sequence (whole entry): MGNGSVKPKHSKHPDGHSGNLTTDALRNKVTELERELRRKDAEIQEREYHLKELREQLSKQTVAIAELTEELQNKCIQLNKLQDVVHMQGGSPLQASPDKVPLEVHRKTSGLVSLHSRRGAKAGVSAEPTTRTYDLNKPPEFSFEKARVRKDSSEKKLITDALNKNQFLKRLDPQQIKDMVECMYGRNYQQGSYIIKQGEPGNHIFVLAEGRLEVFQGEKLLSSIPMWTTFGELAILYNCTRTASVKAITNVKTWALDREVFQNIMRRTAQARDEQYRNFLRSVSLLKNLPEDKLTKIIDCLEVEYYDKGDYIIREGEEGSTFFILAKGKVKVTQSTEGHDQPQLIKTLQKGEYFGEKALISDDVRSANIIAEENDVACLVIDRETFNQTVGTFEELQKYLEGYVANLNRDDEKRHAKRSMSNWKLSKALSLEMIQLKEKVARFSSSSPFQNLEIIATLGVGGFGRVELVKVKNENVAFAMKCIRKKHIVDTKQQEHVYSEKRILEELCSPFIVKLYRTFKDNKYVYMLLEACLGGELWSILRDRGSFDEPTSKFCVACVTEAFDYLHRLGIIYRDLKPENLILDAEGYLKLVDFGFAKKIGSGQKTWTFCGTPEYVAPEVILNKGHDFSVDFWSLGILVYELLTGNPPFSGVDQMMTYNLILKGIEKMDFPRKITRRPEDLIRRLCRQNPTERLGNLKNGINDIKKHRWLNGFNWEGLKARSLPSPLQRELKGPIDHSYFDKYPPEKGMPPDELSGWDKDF

[7] = biological target: T4, cGMP-dependent protein kinase 2 (Homo sapiens); conditions: at 1 µM
[8] = biological target: T5, cAMP-dependent protein kinase catalytic subunit PRKX (Homo sapiens) (UniProt P51817); conditions: at 0.1 µM
T5 sequence (whole entry): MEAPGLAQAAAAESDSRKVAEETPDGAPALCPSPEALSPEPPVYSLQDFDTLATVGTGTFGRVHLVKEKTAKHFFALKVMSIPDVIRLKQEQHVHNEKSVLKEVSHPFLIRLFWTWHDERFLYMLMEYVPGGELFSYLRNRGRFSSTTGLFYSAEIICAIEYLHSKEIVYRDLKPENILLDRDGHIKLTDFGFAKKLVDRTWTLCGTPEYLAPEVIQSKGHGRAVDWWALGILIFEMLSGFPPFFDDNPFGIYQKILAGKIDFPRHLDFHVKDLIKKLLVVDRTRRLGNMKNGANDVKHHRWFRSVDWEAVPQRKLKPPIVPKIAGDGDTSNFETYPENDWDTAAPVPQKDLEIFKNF

[9] = biological target: T5, cAMP-dependent protein kinase catalytic subunit PRKX (Homo sapiens); conditions: at 1 µM
[10] = biological target: Rho-associated protein kinase 1 (Homo sapiens) (UniProt Q13464); conditions: at 0.1 µM
Chain of Rho-associated protein kinase 1 (Homo sapiens) (Q13464 2-1354 limits assumed): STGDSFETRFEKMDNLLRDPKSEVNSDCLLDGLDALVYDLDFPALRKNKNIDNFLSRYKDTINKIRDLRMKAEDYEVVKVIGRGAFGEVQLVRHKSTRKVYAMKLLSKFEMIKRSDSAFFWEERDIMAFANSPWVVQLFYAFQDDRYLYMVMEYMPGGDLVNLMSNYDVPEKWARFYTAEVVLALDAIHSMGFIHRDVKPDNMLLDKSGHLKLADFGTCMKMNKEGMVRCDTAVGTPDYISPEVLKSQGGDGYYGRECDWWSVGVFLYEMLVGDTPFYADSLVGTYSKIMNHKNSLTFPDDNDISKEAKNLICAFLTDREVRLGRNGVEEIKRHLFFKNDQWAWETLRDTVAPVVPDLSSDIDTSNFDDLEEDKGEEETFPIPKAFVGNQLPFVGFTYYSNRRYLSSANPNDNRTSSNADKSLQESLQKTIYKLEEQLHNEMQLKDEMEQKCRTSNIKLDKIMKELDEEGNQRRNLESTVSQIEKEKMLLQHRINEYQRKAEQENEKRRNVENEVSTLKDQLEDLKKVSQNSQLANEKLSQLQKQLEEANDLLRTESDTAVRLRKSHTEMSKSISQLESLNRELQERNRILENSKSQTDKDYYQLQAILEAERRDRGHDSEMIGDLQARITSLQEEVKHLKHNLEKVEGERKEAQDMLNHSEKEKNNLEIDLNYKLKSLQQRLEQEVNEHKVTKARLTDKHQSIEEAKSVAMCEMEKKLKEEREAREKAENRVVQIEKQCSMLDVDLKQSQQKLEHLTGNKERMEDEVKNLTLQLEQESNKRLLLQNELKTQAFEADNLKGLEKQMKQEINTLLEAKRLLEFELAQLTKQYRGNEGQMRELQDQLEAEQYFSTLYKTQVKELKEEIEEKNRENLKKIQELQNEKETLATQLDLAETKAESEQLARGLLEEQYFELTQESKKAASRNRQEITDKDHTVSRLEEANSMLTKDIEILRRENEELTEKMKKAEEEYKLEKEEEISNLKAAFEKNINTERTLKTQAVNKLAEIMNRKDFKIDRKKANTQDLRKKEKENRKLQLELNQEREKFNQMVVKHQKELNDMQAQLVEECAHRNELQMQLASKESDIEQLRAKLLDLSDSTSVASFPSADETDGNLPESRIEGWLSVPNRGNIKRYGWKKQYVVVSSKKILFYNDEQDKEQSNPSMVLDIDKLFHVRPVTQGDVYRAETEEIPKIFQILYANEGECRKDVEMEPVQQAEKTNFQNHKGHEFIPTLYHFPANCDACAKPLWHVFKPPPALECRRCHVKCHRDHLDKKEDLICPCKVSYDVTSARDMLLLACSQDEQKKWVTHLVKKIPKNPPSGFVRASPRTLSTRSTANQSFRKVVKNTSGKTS

[11] = biological target: Rho-associated protein kinase 1 (Homo sapiens) (UniProt Q13464); conditions: at 1 µM
[12] = biological target: Rho-associated protein kinase 2 (Homo sapiens) (UniProt O75116); conditions: at 0.1 µM
[13] = biological target: Rho-associated protein kinase 2 (Homo sapiens) (UniProt O75116); conditions: at 1 µM
[14] = biological target: Ribosomal protein S6 kinase alpha-1 (Homo sapiens) (UniProt Q15418); conditions: at 0.1 µM
Chain of Ribosomal protein S6 kinase alpha-1 (Homo sapiens) (Q15418 whole entry): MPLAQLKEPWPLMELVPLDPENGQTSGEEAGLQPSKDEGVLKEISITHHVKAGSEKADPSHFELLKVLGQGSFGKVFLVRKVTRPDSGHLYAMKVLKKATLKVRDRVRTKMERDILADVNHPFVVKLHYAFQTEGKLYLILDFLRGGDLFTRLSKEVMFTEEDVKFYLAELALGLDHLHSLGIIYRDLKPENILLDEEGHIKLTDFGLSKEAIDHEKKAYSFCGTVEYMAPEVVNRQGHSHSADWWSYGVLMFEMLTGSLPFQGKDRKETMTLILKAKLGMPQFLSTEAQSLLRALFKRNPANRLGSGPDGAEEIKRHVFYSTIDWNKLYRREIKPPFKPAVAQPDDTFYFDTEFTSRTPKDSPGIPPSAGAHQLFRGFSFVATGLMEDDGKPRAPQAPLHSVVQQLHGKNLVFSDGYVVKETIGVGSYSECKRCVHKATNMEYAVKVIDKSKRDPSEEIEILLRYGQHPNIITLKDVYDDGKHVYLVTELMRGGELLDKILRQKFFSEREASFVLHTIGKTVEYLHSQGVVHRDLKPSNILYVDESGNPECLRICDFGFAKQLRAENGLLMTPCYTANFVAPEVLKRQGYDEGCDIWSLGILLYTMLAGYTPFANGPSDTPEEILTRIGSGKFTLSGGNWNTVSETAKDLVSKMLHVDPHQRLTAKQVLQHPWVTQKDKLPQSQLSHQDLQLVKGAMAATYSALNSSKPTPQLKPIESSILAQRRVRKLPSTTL

[15] = biological target: Ribosomal protein S6 kinase alpha-1 (Homo sapiens) (UniProt Q15418); conditions: at 1 µM
[16] = biological target: Ribosomal protein S6 kinase alpha-3 (Homo sapiens) (UniProt P51812); conditions: at 0.1 µM
Chain of Ribosomal protein S6 kinase alpha-3 (Homo sapiens) (P51812 whole entry): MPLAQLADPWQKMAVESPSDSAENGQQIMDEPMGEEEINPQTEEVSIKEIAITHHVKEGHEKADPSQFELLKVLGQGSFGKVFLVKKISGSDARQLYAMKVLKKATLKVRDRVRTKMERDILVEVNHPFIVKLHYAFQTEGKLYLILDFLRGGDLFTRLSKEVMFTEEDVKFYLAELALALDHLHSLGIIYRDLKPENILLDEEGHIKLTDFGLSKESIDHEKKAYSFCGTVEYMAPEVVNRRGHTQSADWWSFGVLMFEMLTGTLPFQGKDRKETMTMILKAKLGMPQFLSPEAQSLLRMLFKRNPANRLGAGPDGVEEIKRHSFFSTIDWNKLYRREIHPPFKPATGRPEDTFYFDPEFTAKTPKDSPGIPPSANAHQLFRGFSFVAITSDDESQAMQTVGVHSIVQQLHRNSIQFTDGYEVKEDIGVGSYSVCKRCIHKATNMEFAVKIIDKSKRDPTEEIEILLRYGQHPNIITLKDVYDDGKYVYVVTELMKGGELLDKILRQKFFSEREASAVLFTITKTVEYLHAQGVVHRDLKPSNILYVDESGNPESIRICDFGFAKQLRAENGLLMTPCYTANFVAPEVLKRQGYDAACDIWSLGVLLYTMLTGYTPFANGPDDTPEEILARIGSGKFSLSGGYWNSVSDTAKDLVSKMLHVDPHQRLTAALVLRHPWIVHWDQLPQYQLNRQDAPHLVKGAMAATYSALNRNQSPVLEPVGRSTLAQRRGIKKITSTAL

[17] = biological target: Ribosomal protein S6 kinase alpha-3 (Homo sapiens) (UniProt P51812); conditions: at 1 µM
[18] = biological target: Ribosomal protein S6 kinase alpha-2 (Homo sapiens) (UniProt Q15349); conditions: at 0.1 µM
Chain of Ribosomal protein S6 kinase alpha-2 (Homo sapiens) (Q15349 whole entry): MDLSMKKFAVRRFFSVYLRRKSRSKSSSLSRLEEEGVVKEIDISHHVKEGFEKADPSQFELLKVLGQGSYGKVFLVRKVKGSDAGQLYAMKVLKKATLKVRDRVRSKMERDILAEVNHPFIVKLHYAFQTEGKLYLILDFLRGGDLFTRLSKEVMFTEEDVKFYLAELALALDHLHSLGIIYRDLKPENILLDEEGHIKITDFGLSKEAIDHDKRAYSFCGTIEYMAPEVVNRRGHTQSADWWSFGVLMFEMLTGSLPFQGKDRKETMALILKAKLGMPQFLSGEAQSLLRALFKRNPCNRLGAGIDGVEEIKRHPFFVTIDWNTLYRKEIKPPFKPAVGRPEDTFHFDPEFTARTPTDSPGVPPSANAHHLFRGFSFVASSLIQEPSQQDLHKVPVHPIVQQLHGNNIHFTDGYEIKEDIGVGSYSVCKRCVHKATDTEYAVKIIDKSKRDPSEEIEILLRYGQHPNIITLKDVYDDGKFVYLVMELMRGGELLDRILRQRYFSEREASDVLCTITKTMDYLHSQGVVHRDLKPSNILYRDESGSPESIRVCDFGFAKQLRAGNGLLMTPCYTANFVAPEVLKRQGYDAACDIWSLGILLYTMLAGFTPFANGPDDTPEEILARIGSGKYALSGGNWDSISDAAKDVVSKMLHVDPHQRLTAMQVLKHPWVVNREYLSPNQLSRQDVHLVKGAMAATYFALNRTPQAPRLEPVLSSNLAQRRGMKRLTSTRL

[19] = biological target: Ribosomal protein S6 kinase alpha-2 (Homo sapiens) (UniProt Q15349); conditions: at 1 µM
[20] = biological target: Ribosomal protein S6 kinase alpha-6 (Homo sapiens) (UniProt Q9UK32); conditions: at 0.1 µM;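 also: reported value is the mean inhibition of RSK4, from the GSK PKIS kinase inhibitor screen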
Chain of Ribosomal protein S6 kinase alpha-6 (Homo sapiens) (Q9UK32 whole entry): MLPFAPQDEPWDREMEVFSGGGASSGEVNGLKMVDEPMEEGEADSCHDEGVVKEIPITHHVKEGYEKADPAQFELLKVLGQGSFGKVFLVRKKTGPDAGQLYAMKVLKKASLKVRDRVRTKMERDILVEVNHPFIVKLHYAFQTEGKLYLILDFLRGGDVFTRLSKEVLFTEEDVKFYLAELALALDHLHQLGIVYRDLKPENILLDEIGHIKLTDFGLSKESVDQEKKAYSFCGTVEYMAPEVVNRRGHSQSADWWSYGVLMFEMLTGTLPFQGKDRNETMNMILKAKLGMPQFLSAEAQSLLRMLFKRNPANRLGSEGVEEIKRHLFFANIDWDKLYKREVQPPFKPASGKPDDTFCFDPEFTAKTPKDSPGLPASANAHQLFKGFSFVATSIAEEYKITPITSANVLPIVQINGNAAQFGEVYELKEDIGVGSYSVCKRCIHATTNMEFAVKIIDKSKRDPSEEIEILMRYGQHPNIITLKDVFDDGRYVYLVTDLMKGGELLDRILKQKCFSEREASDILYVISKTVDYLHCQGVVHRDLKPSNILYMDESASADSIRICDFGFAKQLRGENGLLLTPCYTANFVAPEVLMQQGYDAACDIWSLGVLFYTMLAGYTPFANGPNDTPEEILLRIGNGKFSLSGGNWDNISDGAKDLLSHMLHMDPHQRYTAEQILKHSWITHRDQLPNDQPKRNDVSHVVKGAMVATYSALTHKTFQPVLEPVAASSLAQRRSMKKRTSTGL

Compound | inhibition [1] [%] | inhibition [2] [%] | inhibition [3] [%] | inhibition [4] [%] | inhibition [5] [%] | inhibition [6] [%] | inhibition [7] [%] | inhibition [8] [%] | inhibition [9] [%] | inhibition [10] [%] | inhibition [11] [%] | inhibition [12] [%] | inhibition [13] [%] | inhibition [14] [%] | inhibition [15] [%] | inhibition [16] [%] | inhibition [17] [%] | inhibition [18] [%] | inhibition [19] [%] | inhibition [20] [%]
COC(=O)Nc1nc2ccc(S(=O)(=O)c3ccc(NC(=O)Nc4cc(C(F)(F)F)ccc4F)cc3)cc2[nH]1 | 5.37 | 3.18 | 5.1 | 2.21 | 3.86 | 2.34 | 2.48 | 0.54 | -0.36 | 0.44 | 2.05 | 1.37 | -0.72 | 1.38 | 0.31 | 0.77 | 0.41 | 1.99 | 2.47 | 0.08
Nc1nc(-c2cccc(Cl)c2)c(-c2ccc3ncccc3n2)s1 | 40.1 | 7.77 | 33.1 | 2.8 | 5.63 | 1.78 | 4.96 | 3.46 | 5.88 | 1.58 | 1.91 | 4.39 | 7.84 | 3.03 | 9.16 | 1.82 | 4.8 | 3.04 | 2.74 | 1.97
COc1ccc(-c2oc3ncnc(N)c3c2-c2ccc(NC(=O)Nc3cc(C(F)(F)F)ccc3F)cc2)cc1 | 3.15 | 3.02 | 2.96 | 4.53 | 3.73 | 3.35 | 5.54 | 4.23 | 3.47 | 2.21 | 11.5 | 6.51 | 41.8 | 10.5 | 61.3 | 4.28 | 34.4 | 1.67 | 34.1 | 0.74
CS(=O)(=O)CCNCc1ccc(-c2ccc3ncnc(Nc4ccc(OCc5ccccc5)c(C(F)(F)F)c4)c3c2)o1 | 2.47 | 4.3 | 4.39 | 2.93 | 0.85 | 1.82 | 0.3 | 2.36 | 2.08 | 10.3 | 2.14 | 2.7 | 2.3 | 0.89 | 1.86 | 1.54 | 1.72 | 2.31 | 2.74 | 0.89
FC(F)(F)c1cccc(-c2nn3ncccc3c2-c2ccnc(Nc3ccc4c(c3)OCCO4)n2)c1 | 49 | 6.61 | 47.2 | 0.41 | 2.81 | 0.46 | 3.03 | 0.27 | -1.55 | 0 | 2.47 | 0 | 1.32 | 1.14 | 5.1 | -0.79 | -1.39 | 1.2 | 2.46 | 1.4
CNC(=O)c1cncc(/C=C/c2ccccc2Cl)c1 | -1.08 | 0.25 | -0.83 | 1.15 | 2.29 | 2.05 | 2.68 | 1.22 | 2.62 | 0.5 | 1.5 | 3.13 | 6.36 | 0.85 | 2.91 | 1.15 | 1.38 | -0.36 | -1.02 | 0.95
NC(=O)c1sc(-n2cnc3ccc(C(F)(F)F)cc32)cc1OCc1ccccc1Br | 4.08 | 4.03 | 3.94 | 3.55 | 8.39 | 2.01 | 5.42 | 3.81 | 8.33 | 0.45 | 3.95 | 2.8 | 4.98 | 2.63 | 4.25 | 0.56 | 2.48 | 0.97 | 3.47 | 0.36
